This is a sample that favours compounds with a hit; in the whole collection about 6.5% have one here.
VACV mCherry inh = inhibitors of vaccinia virus infection (mCherry reporter signal) | Vaccinia virus mCherry reporter infection, fluorescence | Potency, µM (highest dose often 36.5 µM), without a hit: top-dose activity change, negative = inhibition, most hits filed as inhibitors | 0.63% of 310,000 active | AID 720579; calls by dose curve; tested in A549 cells; also: potency is read from the fitted curve at half-maximal effect; nearly all actives have a fitted effect of over 35% in size
Vaccinia Venus = vaccinia inhibition (Venus reporter); Vaccinia virus Venus reporter expression, fluorescence; Potency, µM (titrated, usually from 36.5 µM), without a hit: at the top dose activity change, negative = inhibition, most hits filed as inhibitors; 0.46% of 330,000 active; AID 720580; calls by dose curve; tested in A549 cells; also: potency is read from the fitted curve at half-maximal effect; nearly all actives have a fitted effect of over 30% in size
MARV entry inh = blocks Marburg virus binding to or entry into cells | Marburg virus pseudotyped entry inhibition, cell reporter | Potency, µM (doses to about 37.8 µM), for the others: at the highest dose activity change, negative = inhibition, most hits filed as inhibitors | 1.8% of 300,000 active; calls by dose curve; tested in HEK293 cells; also: potency is read from the fitted curve at half-maximal effect
LASV entry inh = blocks Lassa virus binding to or entry into cells; 1.2% of 300,000 active; AID 540256; Lassa virus pseudotype entry inhibition, cell reporter; Potency, µM (doses to about 37.9 µM), for inactives: at the highest dose activity change, negative = inhibition, actives largely listed as inhibitors; calls by dose curve; tested in HEK293 cells; also: potency is read from the fitted curve at half-maximal effect; nearly all actives have a fitted effect of over 50% in size
FMDV antiviral = blocks foot and mouth disease virus; AID 1159524; FMDV antiviral cell-based qHTS; 1.2% of 410,000 active; Potency, µM (titrated, usually from 57.9 µM), for the others: top-dose activity change, negative = inhibition, hits mostly inhibitors; calls by dose curve; tested in HEK293T cells; also: read-out not given here; potency is read from the fitted curve at half-maximal effect; nearly all actives have a fitted effect of over 45% in size
HCMV inh = human cytomegalovirus inhibition; HFF cells, HCMV-luciferase reporter, 72 h; hits give low values; 4.5% of 410,000 active; activity change, negative = inhibition, % at 57.5 µM; AID 1259415; in the data active = activity change below about -60%; inconclusive = no clear call, values can overlap the other calls; inactive = above about -39%
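HFF cells seeded 16 h at 37C, treated with compounds, infected with luciferase-reporter HCMV at MOI 1 PFU/cell; luciferase read at 72 h post infection, normalized to buffer-only and Salinomycin controls.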
* = called active by the depositor; i = inactive; ? = inconclusive; / = no result shown; + = active, no number; ! = a repeat was not active; [ ] = dose if it differs, or a comment. % is scaled to controls: 0 for no effect and ±100 for the full control effect.

SMILES | VACV mCherry inh | Vaccinia Venus | MARV entry inh | LASV entry inh | FMDV antiviral | HCMV inh
O=C1C(=C(c2ccccc2)N2CCOCC2)Cc2ccccc21 | ? | 11.2µM* | / | / | 8.91µM* | -99.0*
CCc1ccc(N/C(SCc2cccc(F)c2)=C(/C#N)C(=O)NCc2ccco2)cc1 | / | / | 20.6µM* | ? | -5.8% | 5.3
COc1ccnc(Oc2ccc(F)cc2)c1C(=O)N/C=N/OCc1ccc(Cl)cc1Cl | -18.9% | -4.2% | 13µM* | 0.4% | / | 20.8
N#Cc1nc(-c2ccc(OCc3ccccc3)cc2)oc1N1CCC(C(N)=O)CC1 | -23.1% | ? | -3.8% | 0.1% | -23.0% | -36.6
CC(=O)N[C@@H](C)c1nc2ccccc2n1CCCN1CCN(c2nc(-c3ccc(C)cc3)cs2)CC1 | ? | ? | / | / | 0.0% | -67.5*
Cc1nn(C)cc1CN1CCCC(C(=O)c2ccc(-c3ccccc3)cc2)C1 (stereo not given) | -3.4% | -22.3% | ? | ? | ? | -66.1*
Cc1nc(SC2CC(=O)N(c3ccccc3)C2=O)n[nH]1 (stereo not given) | i | 13.8% | -0.1%[46.1 µM] | 0.6% | 2.7% | -60.2*
O=C(CCCOc1ccccc1)Nc1ccc(Cl)cn1 | ? | -27.9% | -24.3%[46.1 µM] | -1.6% | 27.9% | -65.1*
CCOc1ccc(NC(=O)c2cc3cc(C)ccc3n2C)cc1 | -7.1% | -13.6% | -14.7%[46.1 µM] | 0.8%[46.1 µM] | 5.4% | -26.7
CC(C)Oc1cccc(C(=O)C2CCCN(C(=O)c3cc(C4CC4)[nH]n3)C2)c1 (stereo not given) | / | / | / | / | -17.3% | ?
COc1cccc(/C=N/Nc2nc3ccccc3[nH]2)c1OC | -17.2% | -18.3% | ? | ? | 43.5% | 153.6
Cc1oc(-c2cccc(Cl)c2)nc1CN1CCC(C(=O)NCCc2ccc(Cl)cc2)CC1 | -20.1% | -11.4% | 2.0%[46.1 µM] | 16.7%[46.1 µM] | -4.1% | 9.2
ClC(Cl)c1nnc(-c2ccccc2)c(-c2c[nH]c3ccccc23)n1 | ? | ? | ? | -2.7% | -19.9% | -86.5*
COc1cc(NC(=O)c2cc([N+](=O)[O-])ccc2NC(=O)CN2CCN(c3ccccn3)CC2)cc(OC)c1 | -3.4% | -12.8% | 8.91µM* | ? | -25.2% | -12.2
COCCn1c(-c2cccs2)csc1=Nc1cccnc1 | i | -19.6% | 4.4%[46.1 µM] | 3.6%[46.1 µM] | 22.4µM* | -24.6
Cc1ccc(S(=O)(=O)/N=C2/C=C(Sc3ncn[nH]3)C(=O)c3ccccc32)cc1 | 2.82µM* | 7.08µM* | ? | 2.91µM* | -24.7% | /
CC(=O)c1ccccc1-c1ccc2c(c1)CC(CNC(=O)c1ccnc(Cl)c1)O2 (stereo not given) | -15.0% | ? | / | / | ? | /
Cc1ccc(F)c(C(=O)N2CC3ON=C(c4c(F)cccc4Cl)C3C2)c1F (stereo not given) | / | / | / | / | / | 3.6
Cc1ccc(C(C(=O)NC(C)(C)C)N(CCCN2CCOCC2)C(=O)c2ccc(-c3ccccc3)[nH]2)o1 (stereo not given) | -1.9% | -0.7% | -3.4%[46.1 µM] | 11.9% | 21.4% | -74.0*
O=C(Nc1cc(Cl)cc(Cl)c1)c1ccc(F)c(S(=O)(=O)NC2CCCCC2)c1 | -7.1% | -23.3% | / | -3.4%[46.1 µM] | 11.5% | -20.7
NC1=C(Br)C(=O)c2ccccc2C1=O | -48.9% | ? | ? | -10.1% | -19.1% | -86.1*
COc1ccc(C2=NN(CC(=O)NCCc3ccccc3)C(=O)CC2)cc1 | -6.2% | -7.1% | / | -0.3%[46.1 µM] | 5.0% | 74.9
COC(=O)c1nnn(CC(=O)Nc2cc(F)ccc2F)c1C(=O)OC | 0.8% | -2.3% | 4.5%[46.1 µM] | -0.9%[46.1 µM] | -11.6% | -109.0*
CC(C)c1nnc(NC(=O)c2c(O)c3cccc4c3n(c2=O)CCC4)s1 | -22.8% | -12.4% | -17.7% | 22.1% | -10.4% | -96.2*
COc1ccc(CN(C)C(=O)CNC(=O)Cc2cccc3ccccc23)c(OC)c1OC | -14.4% | -16.6% | 5.1%[46.1 µM] | -29.1%[46.1 µM] | -9.8% | /
SMILES | VACV mCherry inh | Vaccinia Venus | MARV entry inh | LASV entry inh | FMDV antiviral | HCMV inh
Cc1nc2cc[nH]n2c(=O)c1CCc1ccccc1 | / | / | / | / | / | -21.4
CCOCCCn1c(=N)c(C(=O)NCc2cccnc2)cc2c(=O)n3ccccc3nc21 | 2.1% | 0.4% | ? | 9.8%[46.1 µM] | -18.8% | -15.8
O=C(Nc1nccs1)c1c(O)c2cccc3c2n(c1=O)CCC3 | / | / | / | / | / | -95.3*
S=c1[nH]nc(C2CCCCC2)n1Cc1ccccc1 | -2.7% | -7.5% | -22.6%[46.1 µM] | ? | 7.9% | ?
Cc1ccc(Cl)cc1NC(=O)c1ccc(CSc2nnnn2C)cc1 | / | -7.4% | -0.9% | 1.4% | -2.8% | -60.7*
COc1ccc(OCC2CN(C3CCCC3)S(=O)(=O)CCO2)cc1 (stereo not given) | / | / | / | / | / | -17.6
COc1ccc(/C(C)=N/NC(=O)c2nnn(-c3nonc3N)c2CN(C)c2ccccc2)cc1 | / | / | / | / | -9.6% | ?
O=c1oc2ccccc2c2c1[C@H]1O[C@](c3ccsc3)(Cc3c1ccc1ccccc31)O2 | / | / | 5.2%[14.2 µM] | / | / | /
Cc1cc(C)c(NC(=O)Cc2csc(C)n2)c(Cl)c1 | 3.0% | -11.8% | -4.6%[46.1 µM] | ? | 5.4% | -60.8*
O=C(CSc1nc2ncccc2[nH]1)c1cccc([N+](=O)[O-])c1 | ? | -19.8% | ? | -9.6% | -27.9% | -65.6*
Cc1cc(C)c(CN2CCN(C(=O)Cn3cnc4c(OCc5ccccc5)ncnc43)CC2)c(C)c1 | ? | ? | / | / | ? | -64.0*
CN(C)c1ccc(/C=C/c2cc[n+]([O-])cc2)cc1 | / | / | -6.6% | / | / | /
CCc1cccc(NC(=O)CCS(=O)(=O)c2cc3c4c(c2)CCN4C(=O)CC3)c1 | -11.9% | -4.9% | / | 9.9%[46.1 µM] | 18.0% | 6.9
CC(=O)c1ccc(NC(=O)COc2ccccc2-c2nc(-c3cccc(C)c3)no2)cc1 | -10.3% | -5.9% | 5.0%[46.1 µM] | -0.7%[46.1 µM] | 25.2% | 6.0
C[C@@H]1C[C@H]2[C@@H]3CCC4=CC(=O)C=C[C@]4(C)[C@@]3(Cl)[C@@H](O)C[C@]2(C)[C@@]1(OC(=O)c1ccco1)C(=O)CCl | ? | ? | / | / | ? | -73.5*

Screening data as filed in PubChem.
